Here are results for 40 molecules from PubChem BioAssay (Tox21).

Records with an inconclusive call do not appear. Where a call stands in place of a potency, no number is given. Unmarked numbers belong to inactive results. Calls of active or inactive are those of the source. Calls follow the shape of the dose curve; as a rule, active = well fitted activation curve with a large enough effect in the repeat runs; inconclusive = weak or mixed curves, or effect the other way; inactive = no such curve, though single readings can be large or run the other way.
Potency is read from the fitted curve at half-maximal effect.

A short description of the experiment: qHTS assay to identify small molecule agonists of the retinoic acid receptor (RAR) signaling pathway (AID 1159553). The settings on record: C3RL4 RARE luciferase reporter, agonist, 6 h; series mostly up to 73.3 µM. The source says:
National Center for Advancing Translational Sciences [NCATS] NIH Chemical Genomics Center [NCGC] U.S. Environmental Protection Agency [EPA] National Institutes of Environmental Health Sciences [NIEHS] National Toxicology Program [NTP] Assay overview: All-trans Retinoic acid (atRA) is the potent natural metabolite of retinol and plays an important role in normal embryonic development and maintenance of cellular phenotype in adult animals. atRA is the activating ligand for the retinoic acid receptors (RARs) which form heterodimers with retinoid X receptors (RXRs) on the retinoic acid response element (RARE). Through activation of the RAR/RXRs nuclear receptors, atRA regulates the transcription of a large number of protein-coding genes and regulatory RNAs. Intracellular levels of atRA are controlled by the retinol signaling pathway (RSP) that regulates the biosynthesis and catabolism of atRA to maintain physiological levels. Chemicals that interfere with the RSP can cause abnormal intracellular levels of atRA and therefore are potential developmental toxicants. To assess compounds for the potential adverse effect on embryonic development through interfering with retinol signaling, a cell-based RARE luciferase reporter gene assay was used. C3RL4 cell line (OARSA/CFSAN/FDA, Laurel, MD) was used to screen Tox21 10K compound library for identifying activators of the RSP.
Assay Protocol Summary: C3RL4 cells were seeded at 1,000/well in 5 uL of assay medium into white solid 1,536-well tissue culture plates (Greiner Bio-One North America Inc. Monroe, NC) using a Multidrop Combi (Thermo Scientific, Waltham, MA) dispenser. After incubation at 37 C and 5% CO2 for an overnight, 23 nL of compounds dissolved in DMSO, positive control or DMSO only were transferred by a Pintool station (Kalypsys, San Diego, CA). After 6 hr incubation at 37 C and 5% CO2, 5 uL of Amplite Luciferase reagent (AAT Bioquest Inc. Sunnyvale, CA) was added to each assay plate using a Flying Reagent Dispenser (FRD) (Aurora Discovery, San Diego, CA). Luminescence was quantified on a ViewLux plate reader (PerkinElmer, Waltham, MA) after 30 min incubation at room temperature.
(qHTS replaces the single test concentration by a dilution series.)
For `O=S(=O)(O)c1cccc2c(S(=O)(=O)O)cccc12`, the Potency result was “inactive”. As for `COc1cc(C(=O)NCc2ccc(OCCN(C)C)cc2)cc(OC)c1OC`, the Potency result is “inactive”.

Consider `CC(C)(C)C(=O)Oc1ccc(S(=O)(=O)Nc2ccccc2C(=O)NCC(=O)O)cc1`, for which the Potency entry is “inactive”. As to `CCCn1cc[n+](C)c1C`, the Potency result is “inactive”. Take `CCC(C)(CN(C)C)OC(=O)c1ccccc1` (stereo not given): the Potency result is “inactive”.

For `c1ccc(CCc2ccccc2)cc1`, the Potency result was “inactive”. As to `CN1CCN(c2cc3c(nn2)Oc2ccccc2N3C)CC1`, the Potency was 5.8 µM (active). As to `C[C@H]1[C@H](NC(=O)/C(=N/OC(C)(C)C(=O)O)c2csc(N)n2)C(=O)N1S(=O)(=O)O` (stereo in doubt), the Potency result is “inactive”. For the molecule `COc1ccc2cc1Oc1cc3c(cc1OC)CC[N+](C)(C)[C@H]3Cc1ccc(cc1)Oc1c(OC)c(OC)cc3c1[C@@H](C2)[N+](C)(C)CC3`, the Potency entry is “inactive”. In the case of `FB(F)F`, the Potency result is “inactive”. With `CCC1C(=O)OCC1Cc1cncn1C` (stereo not given), the Potency entry was “inactive”. For `CC12CCC(C(=O)C1=O)C2(C)C` (stereo not given), the Potency entry is “inactive”.

On to `CCOC(=O)C1=NOC(c2ccccc2)(c2ccccc2)C1`, for which the Potency entry was “inactive”.

As for `O=C(c1ccccc1O)c1ccccc1O`, the Potency entry is “inactive”. Turning to `CNCC(O)c1ccc(O)c(O)c1` (stereo not given), the Potency result is “inactive”. Turning to `CC(=O)c1ccccc1[N+](=O)[O-]`, the Potency entry was “inactive”. On to `Nc1ccn([C@@H]2O[C@H](CO)[C@@H](O)[C@@H]2O)c(=O)n1`, for which the Potency entry was “inactive”.

`CCCCS(=O)(=O)N[C@@H](Cc1ccc(OCCCCC2CCNCC2)cc1)C(=O)O`: the Potency result is “inactive”. Turning to `CC(N)C12CC3CC(CC(C3)C1)C2` (stereo not given), the Potency result is “inactive”. As to `[Ca+2]`, the Potency result was “inactive”. `CCNS(=O)(=O)c1ccc(C)cc1`: the Potency result is “inactive”. For the molecule `CO[C@@]1(NC(=O)C(C(=O)O)c2ccc(O)cc2)C(=O)N2C(C(=O)O)=C(CSc3nnnn3C)CO[C@@H]21` (stereo not given in full), the Potency result was “inactive”. With `C[N+](C)(C)CCCCCCCCCC[N+](C)(C)C`, the Potency result is “inactive”. Turning to `CCN[C@@H]1C[C@H](N)[C@@H](OC2OC(CN)=CCC2N)[C@H](O)[C@H]1O[C@H]1OC[C@](C)(O)[C@H](NC)[C@H]1O` (stereo not given in full), the activation is 1.16% [at 0.756 µM]. For the molecule `CN(C)CCCCCCN(C)C`, the Potency result is “inactive”. In the case of `Cc1ccc(C(=O)c2ccc(CC(=O)O)n2C)cc1`, the Potency entry is “inactive”. Consider `O=C1c2ccccc2C(=O)c2cc(O)ccc21`, for which the Potency was 17.2 µM (active).

As to `Cc1ncc(COP(=O)(O)O)c(C=O)c1O`, the Potency result is “inactive”. Still for that read-out and setting: next, `C[N+]12CCC(CC1)C(OC(=O)C(O)(c1ccccc1)c1ccccc1)C2` (stereo not given): “inactive”; `COC(=O)Nc1ccc(Cl)c(Cl)c1`: “inactive”. In the case of `NC(N)=NCCN1CCCCCCC1`, the activation was 0.885% [at 0.756 µM]. On to `CN(C)C(=O)Oc1cccc([N+](C)(C)C)c1`, for which the Potency entry is “inactive”. The same measure, in the same setting: next, `CC(C(=O)O)c1cccc(Oc2ccccc2)c1` (stereo not given): “inactive”; `CO/N=C(\C(=O)N[C@@H]1C(=O)N2C(C(=O)O)=C(CSc3nc(=O)c(O)nn3C)CS[C@H]12)c1csc(N)n1`: “inactive”; `CC(C)COC(=O)c1ccc(N)cc1`: 18.8 µM (active). For the molecule `C[N+]1(C)[C@@H]2CC(OC(=O)[C@H](CO)c3ccccc3)C[C@H]1[C@@H]1O[C@@H]12` (stereo not given in full), the Potency result was “inactive”. As to `CC1=NN(c2cc(S(=O)(=O)O)ccc2Cl)C(=O)C1N=Nc1ccccc1` (stereo not given), the Potency was 68.6 µM (active). The same measure, in the same setting: then `C[N+]1(CC2COC(c3ccccc3)(c3ccccc3)O2)CCCCC1` (stereo not given), with “inactive”; and `CCN1CCOCC1`, with “inactive”; and `Nc1ccccn1`, with “inactive”.
